Screening results: PubChem BioAssay, Sanford-Burnham Center for Chemical Genomics
CYP2C9 activ – activators of human CYP2C9. 96,000 compounds, 1.4% hits. activation factor at 5 µM. AID 1024. recombinant CYP2C9, luciferin-H conversion, luminescence; active compounds read high; factor 1 = untreated enzyme, 0 = blocked;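 active = activation factor of 2 or more for CYP2C9 at a 5 µM dose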
Target sequence (P11712 whole entry, looked up): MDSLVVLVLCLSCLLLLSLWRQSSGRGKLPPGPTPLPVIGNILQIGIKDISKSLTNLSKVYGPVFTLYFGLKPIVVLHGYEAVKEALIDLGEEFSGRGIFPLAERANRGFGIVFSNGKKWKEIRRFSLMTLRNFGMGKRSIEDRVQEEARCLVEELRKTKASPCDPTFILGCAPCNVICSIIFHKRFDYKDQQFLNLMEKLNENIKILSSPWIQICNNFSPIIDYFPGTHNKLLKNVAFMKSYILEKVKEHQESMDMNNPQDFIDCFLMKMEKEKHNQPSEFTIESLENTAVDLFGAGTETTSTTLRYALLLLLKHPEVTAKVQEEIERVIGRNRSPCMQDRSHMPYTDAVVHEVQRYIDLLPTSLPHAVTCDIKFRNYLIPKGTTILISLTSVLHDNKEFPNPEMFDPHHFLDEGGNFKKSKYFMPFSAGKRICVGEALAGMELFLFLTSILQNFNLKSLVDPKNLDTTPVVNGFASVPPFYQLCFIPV
CYP2C9 inhib – inhibitors of human CYP2C9 | P11712 | CYP2C9 Supersomes, luciferin-H conversion, luminescence | inhibition, % at 5 µM | 96,000 compounds, 20% hits | AID 777;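 active = blocking of liver enzyme CYP2C9 beyond about 50% at 5 µM, limit read from the data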
CYP2C19 act – increases human CYP2C19 enzyme activity; P33261; recombinant CYP2C19, luciferin-H EGE luminescence; active compounds read high; 0 = fully inhibited enzyme, 1 = untreated enzyme; activation factor at 5 µM; 96,000 tested, under 10 active;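 active = activation factor of at least 2 at 5 µM in the primary screen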
CYP2C19 inh – inhibitors of human CYP2C19. P33261. CYP2C19 Supersomes, luciferin-H EGE luminescence, 30 min. inhibition, % at 5 µM. 96,000 compounds, 21% hits. AID 778;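 active = CYP2C19 inhibition above a set limit at 5 µM in the primary screen, cut at about 50% in these data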
Large screens that a line does not name were inactive. Hits are enriched below; roughly 31% of the tested compounds scored in any of these assays.

CCOC(=O)c1cc2c(s1)-c1c(C)cccc1OC2	CYP2C9 inhib 72, CYP2C19 inh 89
C1CCC(OCCN2CCN(CCOC3CCCCC3)CC2)CC1	none
CC1CCN(c2nc(-c3ccncc3)nc3ccccc23)CC1	CYP2C9 inhib 75.8, CYP2C19 inh 92.7
Cc1cc(N)n(-c2ccccc2)n1	none
O=C(NCCN1CCOCC1)c1cc(S(=O)(=O)NCCCN2CCCC2=O)ccc1Cl	none
CCC(=O)N(CCCN(C)C)c1nc(-c2cc(OC)ccc2OC)cs1	none
CCC1CCCCN1c1nc(-c2ccncc2)nc2ccccc12 (stereo not drawn)	CYP2C9 inhib 100.3, CYP2C19 inh 99.3
COc1ccccc1CNC(=O)C1CC(=O)N(C2CCCC2)C1 (stereo not drawn)	none
O=C(COc1ccccc1F)Nc1nnc(-c2ccncc2)s1	CYP2C9 inhib 95, CYP2C19 inh 93
CCCCc1nc(SCC(=O)Nc2ccc(S(N)(=O)=O)cc2)n[nH]1	none
COc1ccc(NC(=O)C(Cc2ccccc2)NC(=O)c2ccco2)cc1OC (stereo not drawn)	none
O=C1c2ccccc2NC2CCCCC12 (stereo not drawn)	CYP2C9 activ 5.1
Cc1cccc(C(=O)Nc2ccccc2SCC2CSc3nc4ccccc4c(=O)n32)c1 (stereo not drawn)	none
CC1CCc2nn(CC(=O)NCCC3=CCCCC3)cc2C1 (stereo not drawn)	none
Cc1occc1C(=O)N1CCN(c2ccc(Cl)c(Cl)c2)CC1	CYP2C9 inhib 82.6, CYP2C19 inh 98.4
COC(=O)c1nc(N)sc1-c1ccc(OC)cc1	none
CCOC(=O)c1ccccc1NC(=O)COc1cc(=O)n(CC)c2ccccc12	CYP2C9 inhib 81.3, CYP2C19 inh 80.1
CCCOc1ccccc1N/C(=N/c1nc(C)cc(C)n1)NC(=O)Nc1ccc(Cl)cc1	none
CCc1ccccc1N(C(=O)Cn1nnc2ccccc21)C(C(=O)NCCOC)c1ccco1 (stereo not drawn)	CYP2C9 inhib 56.0, CYP2C19 inh 61.3
Nc1cc(N)nc(SCC(=O)Nc2ccc3c(c2)OCCCO3)n1	none
COc1ccc(O)c(-c2cc(-c3cccs3)[nH]n2)c1	CYP2C9 inhib 74
CCn1c(CSc2nc3ccccc3s2)nnc1SCC(=O)c1ccc(O)cc1O	none
Cc1ccccc1C(=O)NC(=S)Nc1sc2c(c1C#N)CCCC2	CYP2C9 inhib 74
COC(=O)c1[nH]nc2c1C(=O)N(Cc1ccccc1)C2=O	none
COc1cc(C2C(C#N)=C(N)Oc3n[nH]c(-c4ccncc4)c32)cc(OC)c1OC (stereo not drawn)	none
CCCOc1ccc(N2C(=O)CC(NCc3ccncc3)C2=O)cc1 (stereo not drawn)	CYP2C9 inhib 66.7, CYP2C19 inh 68.4
O=C(CSc1nnc(-c2cccnc2)n1Cc1ccco1)N1CCc2ccccc21	CYP2C19 inh 56
Cc1ccc(S(=O)(=O)NC(=O)COc2ccccc2C(N)=O)cc1	none
CN(C)Cc1cc(CCNC(=O)c2ccc(Cl)cc2)ccc1O	none
O=C1CCCc2c1cc(C(=O)NC1CCSC1=O)c(=O)n2-c1ccccc1 (stereo not drawn)	none
CCCCCNC(=O)C(C#N)c1nc2ccccc2nc1N1CCCC1 (stereo not drawn)	none
CSc1n[nH]c(NCc2ccccc2)n1	none
C=CCN(CC=C)C(=O)C1CC(=O)N(c2ccc(Br)cc2)C1 (stereo not drawn)	CYP2C19 inh 63
OCC1OC(n2nnc3ccccc32)C(O)C(O)C1O (stereo not drawn)	none
CC1CC(=O)c2cnc(Nc3cccc(C(F)(F)F)c3)nc2C1 (stereo not drawn)	CYP2C19 inh 53.4
CCCn1nnnc1-c1cc(Cl)cc(Cl)c1	none
CCOC(=O)N1CCN(C(=O)c2cc3sccc3n2C)CC1	CYP2C19 inh 86
Cc1ccc(C(=O)COC(=O)C2CC(=O)N(c3nc(-c4ccccc4)cs3)C2)cc1C (stereo not drawn)	CYP2C9 inhib 90.3
CCOc1ccc(-c2nc(CSc3nnc(N)s3)cs2)cc1	none
Fc1ccc(-c2ccnc(=S)[nH]2)cc1	none
COC(=O)NCc1ccc(Cl)c(Cl)c1	CYP2C19 inh 64
Cc1cc(NC(=O)c2c(F)cccc2Cl)n(-c2nc3ccccc3[nH]2)n1	CYP2C9 inhib 94.8, CYP2C19 inh 86.4
COC(=O)c1cn(C(=O)c2cccs2)c2ccccc12	CYP2C9 inhib 59
Nc1nc(N)nc(-c2ccc(Oc3ccccc3)cc2)n1	CYP2C9 inhib 51
O=C(c1ccc(Cl)cc1)C(Cn1cncn1)C(Sc1ccccc1)c1ccccc1 (stereo not drawn)	CYP2C9 inhib 100.3, CYP2C19 inh 98.5
Cc1nc2ccccc2n1C1CCN(CC(=O)NCc2ccc(F)cc2)CC1	none
O=C1NC(=O)/C(=C\c2ccccc2Oc2ccc(F)c(F)c2)S1	CYP2C9 inhib 84.6
CSCCC(NC(=O)c1ccc(C)o1)C(=O)O (stereo not drawn)	none
COc1ccc2nc(NC(=O)C3COc4ccccc4O3)sc2c1 (stereo not drawn)	CYP2C19 inh 57
[O-]/C(=C(\C(=S)Nc1cccc2ccccc12)[n+]1ccccc1)c1ccc2c(c1)OCCO2	none
CCOC(=O)CC1=C(C(=O)OCC)C(c2cccs2)C(C#N)=C(N)O1 (stereo not drawn)	CYP2C19 inh 78
NC(=O)c1ccc(NCc2ccco2)c([N+](=O)[O-])c1	none
Cc1onc(-c2c(F)cccc2Cl)c1C(=O)Nc1ccc(S(=O)(=O)Nc2ncccn2)cc1	none
COc1ccc(N/C(C)=C2/C(=O)C(=O)N(CCO)C2c2ccc(Br)cc2)cc1 (stereo not drawn)	CYP2C9 inhib 52, CYP2C19 inh 60
CCC(C)NC(=O)C1CCCN(S(=O)(=O)c2ccc(-n3cnnn3)cc2)C1 (stereo not drawn)	none
O=C(CCCC(=O)N1CCc2ccccc21)N1CCc2ccccc21	none
CC(C)(C)c1ccc(C(=O)N2CCC(C(=O)NCc3ccncc3)CC2)cc1	CYP2C9 inhib 55
COc1ccccc1CNn1c(-c2cccc(C)c2)nc2ccccc2c1=O	CYP2C9 inhib 86.2, CYP2C19 inh 96.7
CSc1cccc(NS(=O)(=O)c2ccc(F)cc2)c1	CYP2C9 inhib 91, CYP2C19 inh 96
CCc1nc2ccccc2n1Cc1ccccc1OC	CYP2C9 inhib 65, CYP2C19 inh 96
CC1=NNC(=O)C1C(c1ccccc1)C(C#N)C#N (stereo not drawn)	none
Cc1ccc(SC(c2ccccc2)C(Cn2cncn2)C(=O)c2ccccc2)cc1 (stereo not drawn)	CYP2C9 inhib 100.3, CYP2C19 inh 99.1
CC(=O)NC1C(=O)N(CCc2ccccc2)c2ccc(Br)cc21 (stereo not drawn)	CYP2C19 inh 80.4
Cc1ccc(NC(=O)CSc2nnc(-c3ccncc3)n2N)cc1C	CYP2C9 inhib 53
Cc1c(NC(C)c2cc(Cl)ccc2O)c(=O)n(-c2ccccc2)n1C (stereo not drawn)	CYP2C9 inhib 68, CYP2C19 inh 96
CCOc1ccc(N2C(=O)CC(NCCc3ccc(S(N)(=O)=O)cc3)C2=O)cc1 (stereo not drawn)	none
CCC1=NNc2cccc3c(OC)ccc1c23	none
COC(=O)c1cc2occc2n1CC(=O)N(C)C1CCCCC1	none
CCOC(=O)N1CCC(NC(=O)CCc2c(C)nc3nc(C)nn3c2C)CC1	none
COc1cccc(NC(=O)CSc2nnc(C)s2)c1	none
CC1Cc2ccccc2N1C(=O)COC(=O)CNC(=O)c1ccc(Br)o1 (stereo not drawn)	CYP2C9 inhib 51, CYP2C19 inh 66
O=C(c1cccs1)n1nc(-c2ccccc2)nc1NCc1ccc(F)cc1	none
